Source: PubChem BioAssay AID1347406
Calls of active or inactive are those of the source.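 Rule for the calls: active = IC50, the dose giving half inhibition, at or below 10 µM; inconclusive = IC50 above 10 µM up to 20 µM; inactive = IC50 over 20 µM.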

Biological target: Ubiquitin-like modifier-activating enzyme 1 (Homo sapiens) (UniProt P22314)
Test: inhibition of ubiquitin E1 thioester formation – biochemical, gel-based, fluorescent Ub (AID 1347406)
Details: fluorescent Ub gel imaging

Sequence of Ubiquitin-like modifier-activating enzyme 1 (Homo sapiens) (P22314 whole entry, looked up): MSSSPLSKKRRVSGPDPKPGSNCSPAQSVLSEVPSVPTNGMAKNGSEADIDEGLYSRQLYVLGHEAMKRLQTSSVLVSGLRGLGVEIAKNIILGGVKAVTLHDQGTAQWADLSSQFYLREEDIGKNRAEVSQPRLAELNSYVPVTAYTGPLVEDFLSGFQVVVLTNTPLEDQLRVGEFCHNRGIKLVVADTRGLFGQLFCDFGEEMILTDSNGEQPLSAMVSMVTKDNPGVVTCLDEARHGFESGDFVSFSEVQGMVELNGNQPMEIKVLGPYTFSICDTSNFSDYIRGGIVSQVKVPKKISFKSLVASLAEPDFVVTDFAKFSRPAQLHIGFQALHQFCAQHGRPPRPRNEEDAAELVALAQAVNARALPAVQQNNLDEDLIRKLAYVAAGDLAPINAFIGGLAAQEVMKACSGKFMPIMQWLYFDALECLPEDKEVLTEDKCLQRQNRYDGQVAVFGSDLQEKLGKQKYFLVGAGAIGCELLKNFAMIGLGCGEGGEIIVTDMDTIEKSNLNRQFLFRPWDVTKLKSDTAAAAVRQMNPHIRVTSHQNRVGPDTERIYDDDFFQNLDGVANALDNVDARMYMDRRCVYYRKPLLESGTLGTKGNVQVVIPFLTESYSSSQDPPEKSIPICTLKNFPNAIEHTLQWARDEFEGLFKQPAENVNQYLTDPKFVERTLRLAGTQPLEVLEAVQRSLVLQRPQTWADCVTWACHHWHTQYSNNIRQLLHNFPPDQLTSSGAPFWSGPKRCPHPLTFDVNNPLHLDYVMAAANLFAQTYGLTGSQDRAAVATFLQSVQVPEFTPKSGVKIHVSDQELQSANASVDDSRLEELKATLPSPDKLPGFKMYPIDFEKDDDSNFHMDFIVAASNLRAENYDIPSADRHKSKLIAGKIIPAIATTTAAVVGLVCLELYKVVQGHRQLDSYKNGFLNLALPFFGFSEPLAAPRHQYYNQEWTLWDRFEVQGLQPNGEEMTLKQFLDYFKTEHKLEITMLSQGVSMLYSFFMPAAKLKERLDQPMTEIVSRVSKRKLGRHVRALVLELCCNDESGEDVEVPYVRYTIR

outcome, inactive:
CCNc1ccc(Br)cc(C(=O)/C=C/c2c(Cl)cccc2Cl)c1=O inactive; >50 µM, CCOc1ccc2nc3cc(NC(=O)c4ccco4)ccc3c(N)c2c1 inactive; >50 µM, CN(CCC(=O)C=Cc1ccc(Cl)c(Cl)c1)CCc1ccc2c(c1)OCO2 inactive; >50 µM, CCOC(=O)c1c(NC(=O)CCC(=O)O)sc(C)c1-c1ccc(CC(C)C)cc1 inactive; >50 µM, NCCCSc1nc2c(c(=O)n1Cc1ccccc1)C1(CCCCC1)Cc1ccccc1-2 inactive; >50 µM, CNc1ccccc(C(=O)C=Cc2ccc3c(c2)OCO3)c1=O inactive; >50 µM, CCCCCCCCCOc1ccc(C#CC(=O)O)cc1
